Molecules are shown by their SMILES. Out of some 2,300 compounds screened, about 900 (39%) were called active.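 Rule for the calls: active = mean duplicate percent inhibition, scaled so buffer wells are 0 and the reference blocker 100, over three buffer SD above buffer mean; inactive = the rest.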 A selection follows.

The target of the experiment is Anoctamin-1 (Mus musculus) (UniProt Q8BHY3). Nature of the experiment: blockers of mouse ANO1 channel, retest – cell-based, re-confirmation, confirmation (AID 652189). Conditions: HEK293 TMEM16A/YFP-H148Q, iodide quench fluorescence, at 10 µM, ionomycin added to raise cell calcium; stronger effect = higher value.
Sequence of Anoctamin-1 (Mus musculus) (Q8BHY3 whole entry, looked up): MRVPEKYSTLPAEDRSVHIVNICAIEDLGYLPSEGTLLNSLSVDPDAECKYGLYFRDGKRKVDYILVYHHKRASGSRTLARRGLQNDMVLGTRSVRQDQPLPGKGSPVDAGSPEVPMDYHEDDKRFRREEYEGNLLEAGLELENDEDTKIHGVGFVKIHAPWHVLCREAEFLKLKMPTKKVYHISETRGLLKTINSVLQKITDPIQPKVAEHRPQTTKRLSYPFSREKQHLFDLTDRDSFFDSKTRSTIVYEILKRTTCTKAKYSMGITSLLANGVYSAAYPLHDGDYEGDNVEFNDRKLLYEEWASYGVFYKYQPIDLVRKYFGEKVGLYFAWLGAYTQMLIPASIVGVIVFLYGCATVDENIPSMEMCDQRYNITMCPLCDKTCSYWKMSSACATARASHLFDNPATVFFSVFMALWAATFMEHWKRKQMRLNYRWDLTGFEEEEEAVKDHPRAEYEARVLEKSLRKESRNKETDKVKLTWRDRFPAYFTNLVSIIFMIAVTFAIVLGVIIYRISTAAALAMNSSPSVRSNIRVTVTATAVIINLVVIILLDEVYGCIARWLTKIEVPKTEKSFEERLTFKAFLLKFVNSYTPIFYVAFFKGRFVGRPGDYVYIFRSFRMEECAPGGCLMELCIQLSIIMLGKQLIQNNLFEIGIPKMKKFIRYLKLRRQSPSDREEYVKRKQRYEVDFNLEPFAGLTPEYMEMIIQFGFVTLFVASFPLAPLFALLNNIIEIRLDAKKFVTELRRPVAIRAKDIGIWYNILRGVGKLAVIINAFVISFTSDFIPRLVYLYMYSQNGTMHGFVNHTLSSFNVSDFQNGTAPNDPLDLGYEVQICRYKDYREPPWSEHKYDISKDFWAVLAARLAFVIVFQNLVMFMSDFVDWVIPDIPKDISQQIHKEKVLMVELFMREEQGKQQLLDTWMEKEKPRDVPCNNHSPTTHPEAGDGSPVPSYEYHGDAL
As for `Cc1nc2ccccc2cc1OCc1ccc(F)cc1`, the inhibition was 22.5% (active). For `CC(=O)c1cc(CN2CCC(C(=O)Nc3cccc(-c4cscn4)c3)CC2)cs1` the value was 21.5% (active); for `Fc1ccc(CSc2nnc(-c3cc4c(s3)-c3ccccc3CC4)o2)cc1`, “inactive”. The same measure for `CSc1nsc(NC(=O)Nc2ccccc2)n1`: 45% (active). As to `COc1ccc(CCC(=O)c2ccc(OC)cc2)cc1`, the inhibition entry is “inactive”. Regarding `CCN(CC)S(=O)(=O)c1ccc(N(C)Cc2ccc(C(F)(F)F)cc2)nc1`, the inhibition is 22% (active).

On to `COc1ccc(S(=O)(=O)NCCCCOc2ccc(Cl)cc2)cc1`, for which the inhibition was 23.5% (active). With `Cc1noc(C)c1COC(=O)c1cc2ccccc2cc1O`, the inhibition entry was “inactive”. With `Cc1cc(C=O)c(C)n1-c1ccc(NC2CCCCC2)c([N+](=O)[O-])c1`, the inhibition was 23.5% (active). In the case of `O=C1c2ccccc2C(Nc2ccc3c(c2)OCCO3)N1Cc1ccco1` (configuration not stated), the inhibition result was “inactive”. The same measure for `S=C(NCC1CCCO1)N1CCN(c2ccc(Cl)c(Cl)c2)CC1` (configuration not stated): 21% (active); for `COC(=O)c1ccc(NC(=O)c2ccccc2NS(=O)(=O)c2ccccc2)cc1`: 29.5% (active); for `Cc1cc(C)cc(NS(=O)(=O)c2ccc(Oc3ncc(C(F)(F)F)cc3Cl)cc2)c1`: “inactive”. Consider `CCCC(=O)Nc1ccccc1N1CCN(C(=O)c2ccccc2)CC1`, for which the inhibition entry was “inactive”.

For the molecule `Cc1ccc2c(c1)N(S(=O)(=O)c1cc(-c3cc(C)no3)ccc1C)CCO2`, the inhibition was 42.5% (active). With `C=CCn1c(SCC(=O)Nc2nc3ccccc3s2)nnc1-c1ccccc1O`, the inhibition was 30.5% (active). For the molecule `CCC(=O)Nc1ccc2nc(C)n(Cc3ccccc3Cl)c(=O)c2c1`, the inhibition entry is “inactive”. On to `N#Cc1nc(N)nc(N(c2ccccc2)c2ccccc2)n1`, for which the inhibition result was “inactive”.

As to `CCCc1cc(=S)n2c([nH]c3ccccc32)c1C#N`, the inhibition was 35.5% (active). For `Cc1ccc(-n2ncc3c(N4CCN(c5ccc(F)cc5)CC4)ncnc32)c(C)c1`, the inhibition is 28.5% (active). Take `S=C(NCc1cccs1)Nc1ccc(Cl)cc1`: the inhibition entry was “inactive”. For the molecule `CCOC(=O)C1CCN(c2ncnc3c2oc2ccc(Br)cc23)CC1`, the inhibition is 28% (active).

Take `CCn1nccc1C(=O)Nc1ccc(S(=O)(=O)NC23CC4CC(CC(C4)C2)C3)cc1`: the inhibition entry was “inactive”.

In the case of `Cc1ccc(-c2noc(CSc3nnnn3-c3ccccc3)n2)cc1`, the inhibition result was “inactive”.

Turning to `CCc1cc2c(N3CCN(c4nnc(CC)s4)CC3)ncnc2s1`, the inhibition is 40% (active). The same measure for `Cc1[nH]n(-c2cccc(Cl)c2)c(=O)c1-c1ccc(Cl)cc1`: 24% (active). Regarding `CSc1nnc2c(n1)OC(c1ccsc1)N(C(C)=O)c1ccccc1-2` (configuration not stated), the inhibition entry is “inactive”. For `N#Cc1nc(COc2ccc(-c3ccccc3)cc2)oc1NCc1cccnc1` the value was “inactive”; for `COc1cccc(CNS(=O)(=O)c2ccc3c(c2)CC(C)N3C(=O)C2CCC2)c1` (configuration not stated), 19.5% (active); for `Cn1c(=O)n(C)c2cc(S(=O)(=O)N3CCCc4ccccc43)ccc21`, “inactive”. With `COc1ccc(-n2c(C)cc(C(=O)CSc3nnc(-c4cccs4)o3)c2C)cc1`, the inhibition entry was “inactive”. Regarding `COc1cc(CC(=O)Nc2nc(-c3ccc(F)c(F)c3)cs2)cc(OC)c1OC`, the inhibition is 25.5% (active).

On to `O=C(N/N=C/c1cc(Cl)cc([N+](=O)[O-])c1O)C(O)(c1ccccc1)c1ccccc1`, for which the inhibition result was “inactive”. For `O=C(Nc1nc(-c2ccc3c(c2)OCO3)cs1)c1ccncc1`, the inhibition result is “inactive”. The same measure for `O=C(Nc1ccccc1)c1ccccc1NC(=O)C(F)(F)F`: 26.5% (active); for `Cc1nc(C)c(-c2csc(NCCc3ccccc3)n2)s1`: 36% (active); for `O=C(CN1CCN(C(=S)NC2CCCC2)CC1)Nc1ccc(Oc2ccccc2)cc1`: “inactive”.

In the case of `COc1ccc(Cl)cc1NC(=O)CCS(=O)(=O)c1cc2c(cc1C)NC(=O)CO2`, the inhibition result was “inactive”.

`CCCCNC(=O)CSc1nc2n[nH]c(C)c2c(=N)n1-c1cccc(Cl)c1C`: the inhibition entry was “inactive”. In the case of `CCCCCc1ccc(-c2ccc(C(=O)O)cc2)nc1`, the inhibition entry was “inactive”.

Take `Cc1ccccc1-n1nnnc1SCCCC(=O)c1ccc(F)cc1`: the inhibition result was “inactive”. The same measure for `O=C(CSCc1ccc(Cl)cc1)N1CCN(Cc2ccc3c(c2)OCO3)CC1`: 20% (active). The same measure for `Fc1ccc2[nH]c3c(N4CCSCC4)ncnc3c2c1`: 41.5% (active).

For the molecule `Cc1ccc(C)c(N2CCN(C(=O)CCCCn3c(=O)[nH]c4ccccc4c3=O)CC2)c1`, the inhibition entry was “inactive”. For `O=C(COC(=O)CCc1c[nH]c(=O)[nH]1)Nc1ccccc1Cl` the value was “inactive”; for `O=C(O)c1ccc(NC(=O)C2CCCCC2)cc1`, “inactive”; for `Cc1nc2c(C(=O)NCc3ccc4c(c3)OCO4)c[nH]n2c(=O)c1Cc1ccccc1F`, 18% (active). Turning to `Cc1ccc(NC(=O)C(C)c2cccc(C(=O)c3ccccc3)c2)cc1` (configuration not stated), the inhibition is 30.5% (active).

As to `Cc1nc(CNS(=O)(=O)c2ccc(Oc3ccccc3)cc2)cs1`, the inhibition result was “inactive”. Regarding `CN(C)c1cc[n+](Cc2ccccc2)cc1`, the inhibition entry is “inactive”. The same measure for `CC1CCN(C(=O)c2ccc(CSc3ccc(Cl)cc3)cc2)CC1`: 50.5% (active); for `CN(c1cccc(NC(=O)c2ccc(CN3CCc4ccccc4C3)cc2)c1)S(C)(=O)=O`: 20.5% (active); for `Cc1ccc(-n2[nH]c(C)c(/C=N/N3C(=O)c4cccc5cccc(c45)C3=O)c2=O)cc1`: “inactive”. For `CC(NC(=O)c1ccco1)C(=O)Nc1nc(-c2ccccn2)cs1` (configuration not stated) the value was “inactive”; for `O=C1NC(=O)C2C1C(c1ccc([N+](=O)[O-])cc1)=NN2Cc1ccccc1` (configuration not stated), “inactive”; for `Cn1c(CN2CCOCC2)nc2cc(NC(=O)c3ccc(Cl)cc3)ccc21`, 20% (active). The same measure for `Cc1ccc(C)c(N2CCN(S(=O)(=O)c3ccc4c(c3)oc(=O)n4C)CC2)c1`: “inactive”. Take `Cc1ccc2c(c1)N(CC(=O)N1CCCc3ccccc31)C(=O)C(C)O2` (configuration not stated): the inhibition entry was “inactive”. For `CN1c2ccc(C=O)c3c(C=O)ccc(c23)N(C)C1(C)C` the value was “inactive”; for `O=C(CNCCC1=CCCCC1)Nc1ccccc1N1CCCCCC1`, 19.5% (active); for `COc1ccc(NC(=O)C2=CC(c3ccc(OC)c(OC)c3)=NS(=O)(=O)N2C)cc1`, 27% (active).

Consider `COc1ccc2[nH]cc(/C=C(/C#N)S(=O)(=O)c3ccccc3)c2c1`, for which the inhibition is 28% (active).

In the case of `S=C(NCc1ccc(Cl)cc1)NC12CC3CC(CC(C3)C1)C2`, the inhibition was 46% (active). For `Cc1ccc(NC(=O)CN(C)CC(=O)Nc2cccc(F)c2)cc1[N+](=O)[O-]` the value was 24.5% (active); for `Cc1ccc(C(=O)O)cc1-c1ccc(/C=C2\SC(=O)N(CC(=O)Nc3ccc4c(c3)OCO4)C2=O)o1`, “inactive”; for `c1ccc(-c2nnc(SCc3nc4ccccc4[nH]3)o2)cc1`, “inactive”. The same measure for `Cc1cccc(N=Nc2c(O)[nH]c3ccc(F)cc23)c1`: “inactive”.
